Compound activity as filed in PubChem BioAssay.
N-glyco inh = blocks N-linked glycosylation in D54 reporter cells; D54 ERlucT glycosylation luciferase reporter, 24 h; percent of 100 nM tunicamycin response; reporter increase, % at 12.5 µM; 360,000 tested, 0.23% active;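 active = mean luciferase reporter signal, scaled so untreated is 0 and the glycosylation-blocking control 100, at or above a set limit in every replicate; inconclusive = mean reaches the limit but not every replicate does; inactive = mean below the limit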;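 also: luciferase carries N-glycosylation sites so blocking glycosylation raises the light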
ABCB6 inh MLPCN = blocks the human ABCB6 transporter. Q9NP58. K562-ABCB6 porphyrin accumulation, flow cytometry, 1 h; hits give low values. fluorescence ratio to DMSO, % at 10 µM. 360,000 tested, 0.19% active. AID 602162;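 active = fluorescence ratio to DMSO below 75%, the collection mean minus 3 SD; inconclusive = too few cells collected in the well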;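 also: signal is porphyrin accumulated inside mitochondria; lower ratio means ABCB6 inhibition with less porphyrin fluorescence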
Vif inh = blocks HIV Vif function; HEK293T cells, Vif self-association by quenched fluorescence, imaging, 24 h; inhibition, % at 7.49 µM; 340,000 tested, 0.35% active; AID 602346; in the data active = inhibition above about 50%, passing the limit was not always enough; inconclusive = no clear call, values can overlap the other calls; inactive = below about 31%
Myeloid diff MLP = myeloid differentiation induction. AID 624256. ER-HoxA9 myeloid progenitors, lysozyme-GFP differentiation, flow cytometry. 360,000 tested, 1% active. calls only at 10 µM;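 active = normalized GFP-positive differentiation at or above the plate's own cutoff, the solvent-only control mean plus 3 SD; inconclusive = no clear call, values can overlap the other calls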;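 also: cells exposed to compound for four days before flow analysis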
RAD54 branch = blocks human RAD54 Holliday junction branch migration; Q92698; FAM/BHQ fluorescence; inhibition, % at 10.4 µM; 360,000 tested, 0.14% active;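 active = mean normalized replicate activity at least 40 and at least half of replicates scoring 40 or more; inconclusive = only one of the two criteria met; inactive = mean below 40 and under half of replicates reaching 40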;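 also: inhibitors cause a drop in the FAM fluorescence signal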
Target sequence (Q92698 whole entry, looked up): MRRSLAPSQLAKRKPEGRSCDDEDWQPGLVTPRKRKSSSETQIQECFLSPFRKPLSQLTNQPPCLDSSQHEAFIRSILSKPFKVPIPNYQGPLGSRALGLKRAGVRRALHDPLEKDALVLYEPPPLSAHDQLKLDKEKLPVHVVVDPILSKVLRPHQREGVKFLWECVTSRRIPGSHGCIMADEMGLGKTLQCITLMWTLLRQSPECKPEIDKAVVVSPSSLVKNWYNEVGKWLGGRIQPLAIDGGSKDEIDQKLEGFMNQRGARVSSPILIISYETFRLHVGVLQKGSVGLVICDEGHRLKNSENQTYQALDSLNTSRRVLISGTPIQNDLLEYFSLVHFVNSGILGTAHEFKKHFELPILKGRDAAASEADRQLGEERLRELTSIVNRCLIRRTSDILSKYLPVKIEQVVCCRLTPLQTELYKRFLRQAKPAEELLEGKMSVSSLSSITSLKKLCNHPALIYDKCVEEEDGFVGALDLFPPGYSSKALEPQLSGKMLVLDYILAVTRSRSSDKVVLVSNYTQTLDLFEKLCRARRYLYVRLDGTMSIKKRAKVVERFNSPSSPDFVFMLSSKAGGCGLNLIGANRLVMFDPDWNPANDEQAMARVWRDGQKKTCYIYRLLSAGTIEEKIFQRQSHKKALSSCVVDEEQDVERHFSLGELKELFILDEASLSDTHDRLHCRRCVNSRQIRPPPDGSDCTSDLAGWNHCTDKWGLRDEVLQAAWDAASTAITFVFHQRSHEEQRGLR
Rad54 DNA ctr = counter-screen for Rad54 inhibitors: DNA binding compounds; shares compounds with RAD54 branch; Acridine orange-DNA displacement, fluorescence polarization, 20 min; AC50, µM (top dose mostly 35 µM); 460 tested, 8% active;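 active = signal drop giving an AC50 within twice the top valid tested concentration of each sample, actives reach about 35 µM in these data; inactive = activity opposite to expected, plus the rest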;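 also: polarization loss reports compound binding to salmon sperm DNA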
Myeloid diff = promotes myeloid progenitor differentiation. calls only. 2,300 tested, 2% active. shares compounds with Myeloid diff MLP. ER-HoxA9 myeloid progenitors, GFP/Mac1 double-positive flow;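 active = share of green or green-and-red cells above 9 and 9% in run 1 or 4 and 3% in run 2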
GFP autofluor = compound fluorescence in myeloid differentiation counter-screen; shares compounds with Myeloid diff MLP; ER-HoxA9 myeloid progenitors, no estrogen, GFP autofluorescence flow cytometry; vehicle wells 0%, positive control 100%; fluorescence response, % (concentration not given with the values); 2,300 tested, 7.4% active; AID 651707;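 active = over 5% cells positive for green fluorescent reporter, or over 2% positive for both it and APC stain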
Numbers stand for hits; 0 = inactive; ? = inconclusive; - = no result shown; + = active, no number. An excerpt weighted towards active compounds, which were near 1.6% of everything screened.

SMILES | N-glyco inh | ABCB6 inh MLPCN | Vif inh | Myeloid diff MLP | RAD54 branch | Rad54 DNA ctr | others
Cc1cccc(Cn2c(Sc3nc(C)cs3)nc3c2c(=O)[nH]c(=O)n3C)c1 | 0 | 0 | 0 | 0 | ? | 0
C[C@H]1CCCCO[C@@H](CN(C)Cc2ccccc2)[C@@H](C)CN([C@@H](C)CO)C(=O)c2cc(NC(=O)c3ccccc3)ccc2O1 | - | - | - | - | 0 | -
O=C(N/N=C/c1ccc[nH]1)c1ccc(COc2cccc3cccnc23)cc1 | 0 | 0 | 0 | + | 0 | - | Myeloid diff=0;GFP autofluor=0
CCN(CC)CCNC(=O)c1cc2c(-c3ccc(Cl)cc3)nn(C)c2s1 | 36 | 0 | 0 | + | 113 | 0 | Myeloid diff=0;GFP autofluor=0
CN(C)CCNc1ncnc2c1sc1nc(N3CCCC3)c3c(c12)CC(C)(C)OC3 | 0 | 0 | 0 | 0 | 97 | 0
O=C(Nc1cc(F)ccc1F)N1C[C@@H]2[C@H](c3ccccc31)[C@H](CO)N2CC1CCCC1 | - | - | - | - | 0 | -
Cc1ccc(-c2csc3nc4c5ccccc5c(NCCCN(C)C)nn4c(=O)c23)cc1 | 0 | 0 | 0 | 0 | 53 | 0
COc1cc(C)c2sc3ccccc3c(=O)c2c1NCCN(C)C | 0 | 0 | 0 | 0 | 93 | 9.3µM
NC(=O)C1CCN(c2nc(-c3cccnc3)cs2)CC1 | 0 | 0 | 0 | 0 | 60 | 0
C[C@@H]1CN([C@H](C)CO)C(=O)c2cc(NC(=O)Nc3ccc4c(c3)OCO4)ccc2O[C@@H]1CN(C)S(=O)(=O)c1cccs1 | - | - | - | - | 0 | -
Cc1cccc(-c2cc3nc(C)cc(NCCCN(C)C)n3n2)c1 | 0 | 0 | 0 | 0 | 0 | -
S=C(NNc1ccc2ccccc2c1)NC1CCCCC1 | 0 | 0 | 0 | 0 | 0 | - | Myeloid diff=0;GFP autofluor=0
Cc1ccc(C(=O)c2oc3ccc(Cl)cc3c2NC(=O)CN2CCN(C)CC2)cc1 | 0 | 0 | 0 | ? | 82 | 0
CCNCCNC(=O)c1c(O)c2cccc3c2n(c1=O)CCC3 | 0 | 0 | 0 | 0 | ? | 0 | Myeloid diff=0;GFP autofluor=0
CN(C)CCCN1C(=O)c2cccc3cccc(c23)C1=O | 116 | 0 | 0 | 0 | 102 | 0
O=C(Nc1cccc(C(F)(F)F)c1)C1Cc2c(-c3cccc(F)c3)ccnc2O1 (stereo unspecified) | 0 | 0 | 0 | 0 | 0 | -
Cc1ccnc(Nc2nc(-c3sc(C)nc3C)cs2)c1 | 0 | 0 | 0 | 0 | ? | 0
CCC(=O)N[C@H]1C=C[C@@H](CC(=O)OC)O[C@@H]1CO | - | - | - | - | 0 | -
COc1ccc(NC(=O)N[C@@H]2CC[C@@H](CCNS(=O)(=O)c3ccccc3F)O[C@H]2CO)cc1 | - | - | - | - | 0 | -
Cc1ccc(-n2ncc(-c3nnc(SCC(=O)NC4CCCC4)o3)c2N)cc1C | 0 | 0 | 0 | 0 | 0 | - | Myeloid diff=0;GFP autofluor=0
CCN(CC)CCn1c2ccc(F)cc2c2nc(C)sc21 | 0 | 0 | 0 | 0 | ? | 0
COc1ccccc1CNC(=O)c1ccc(S(=O)(=O)N(C)C)cc1 | 0 | 0 | 0 | 0 | 0 | - | Myeloid diff=0;GFP autofluor=0
CN(C)CCCNc1nc2cc(-c3ccc(F)cc3)sc2c(=O)n1C | 0 | 0 | 0 | 0 | 70 | 0
Cc1noc(C)c1NC(=O)Nc1ccc2c(c1)C(=O)N([C@@H](C)CO)C[C@H](C)[C@H](CN(C)S(=O)(=O)c1ccc(F)cc1)OCCCC[C@@H](C)O2 | - | - | - | - | 0 | -
CCOC(=O)c1c(NC(C)=O)sc2c(O)c(CN3CCN(CC)CC3)ccc12 | 0 | 0 | 0 | 0 | 62 | 0
SMILES | N-glyco inh | ABCB6 inh MLPCN | Vif inh | Myeloid diff MLP | RAD54 branch | Rad54 DNA ctr | others
Cc1noc(C)c1NC(=O)N[C@@H]1CC[C@@H](CCNC(=O)C2CCC2)O[C@H]1CO | - | - | - | - | 0 | -
CS(=O)(=O)NCCSCc1ccco1 | 0 | 0 | 0 | 0 | 0 | - | Myeloid diff=0;GFP autofluor=0
Cc1cc2ccc3ccccc3c2cc1CN(C)C | 0 | 0 | 0 | 0 | 52 | 0
CC1(C)CNC(=O)C=C(c2ccccc2)C1 | 0 | 0 | 0 | + | 0 | - | Myeloid diff=0;GFP autofluor=0
COc1ccc(CNC(=O)C2CCCN(c3nc4ccccc4o3)C2)c(OC)c1 (stereo unspecified) | 0 | 0 | 0 | 0 | - | -
COCC#Cc1ccc2c(c1)O[C@H](CN(C)C(=O)c1ccccc1)[C@@H](C)CN([C@@H](C)CO)S2(=O)=O | - | - | - | - | 0 | -
CCOC(=O)c1c(NC(=O)c2ccc(S(=O)(=O)N3CCOCC3)cc2)sc2c1CCN(C(C)C)C2 | 0 | 0 | 0 | 0 | 79 | 0
COc1ccccc1NC(=O)CNC(=O)c1ccccc1 | 0 | 0 | 0 | 0 | 52 | 0
C[C@@H]1CN([C@H](C)CO)C(=O)c2cccc(NS(=O)(=O)c3ccc(F)cc3)c2O[C@@H]1CN(C)CC1CCCCC1 | - | - | - | - | 0 | -
Cc1ccc(-c2nc(NCCCN(C)C)c3ccccc3n2)cc1 | ? | 0 | 0 | 0 | 83 | 0
COc1cc2nc(N3CCNCC3)nc(N)c2cc1OC | 0 | 0 | 0 | 0 | 64 | 0
O=S(=O)(N[C@H]1CC[C@H](CCn2cc(C3(O)CCCC3)nn2)O[C@@H]1CO)c1ccccc1 | - | - | - | - | 0 | -
C[C@@H]1CN([C@H](C)CO)C(=O)c2cc(-c3ccc(C(=O)N(C)C)cc3)cnc2O[C@H]1CN(C)C | - | - | - | - | 0 | -
COc1cccc(C(=O)Nc2ccc(NC(C)=O)cn2)c1 | 0 | 0 | 0 | 0 | 0 | - | Myeloid diff=0;GFP autofluor=0
CO[C@@H]1CN(C)C(=O)c2cc(NC(=O)c3ccccc3)ccc2OC[C@@H](C)N(C)C[C@@H]1C | - | - | - | - | 0 | -
Cn1c(=O)c2nc3ccccc3nc2n(C)c1=O | 0 | 0 | 0 | 0 | 0 | -
COc1cc(NCCCNC(C)C)c2nccc(C)c2c1 | 0 | 0 | 67 | + | 83 | 0 | Myeloid diff=0;GFP autofluor=0
COc1ccc2[nH]c3nc(SCC(=O)NNC(=O)c4ccc(OC)c(OC)c4)nnc3c2c1 | 0 | 0 | 0 | 0 | 0 | - | Myeloid diff=0;GFP autofluor=0
COc1cc2[nH]c3c(=O)n(CCN4CCCCC4)cnc3c2cc1OC | 0 | 0 | - | 0 | 55 | 0
COc1cccc(-c2cc3nc(NCCN4CCCC4)n(C)c(=O)c3s2)c1 | 0 | 0 | 0 | 0 | 70 | 0 | Myeloid diff=0;GFP autofluor=0
O=c1[nH]c(=S)c2c(n1-c1ccccc1)CCC2 | 0 | 0 | 0 | 0 | 0 | -
Cc1ccc2nc3c(cc(C(=O)NCCN4CCOCC4)c(=N)n3CCCN3CCOCC3)c(=O)n2c1 | 0 | 0 | 0 | - | 66 | 0
CCCCN(CC)CCNC(=O)c1cc2c(-c3ccc(Cl)cc3)nn(C)c2s1 | 0 | 0 | 0 | 0 | 82 | 0
C=CCN1C(=O)C(C)(C)Nc2ccccc21 | 0 | 0 | 0 | 0 | ? | 0
Cc1nn(-c2ccccc2)c(C)c1-c1cc(C(=O)N/N=C/c2ccc(O)cc2)[nH]n1 | 0 | 0 | 0 | 0 | - | -
COc1cccc(CNC(=O)C2CCCN(c3nc4ccccc4o3)C2)c1 (stereo unspecified) | 0 | 0 | 0 | 0 | 0 | - | Myeloid diff=0;GFP autofluor=0
COc1ccccc1NC(=O)N1CCN(c2cc(-c3ccccc3)nc3ncnn23)CC1 | 0 | 0 | 0 | 0 | 0 | - | Myeloid diff=0;GFP autofluor=0
COCCNC(=O)C[C@H]1CC[C@@H]2[C@H](COC[C@@H](O)CN2C(=O)Nc2ccc3c(c2)OCO3)O1 | - | - | - | - | 0 | -
COc1ccc(CC(N)c2csc(NC(=O)c3ccc(OC)cc3)n2)cc1 (stereo unspecified) | 0 | 0 | 0 | 0 | 0 | -
